Reference: PubChem BioAssay (NCATS)
Results filed as inconclusive are left out. Where a call stands in place of a potency, no number is given. Activity calls are given as the source filed them. Calls follow the shape of the dose curve; as a rule, active = well fitted curve in the direction sought with a large enough effect; inconclusive = small, poorly fitted or top-dose-only effect, or another doubt; inactive = no such curve, though single readings can be large; an effect the other way counts as inactive or inconclusive.

Key:
[1] = test system: Zika virus NS2B-NS3 protease; experiment: Primary screen GU AMC qHTS for Zika virus inhibitors (AID 1347154); also: nearly all actives have a fitted effect of over 70% in size
Procedure, shortened: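 Unlinked Zika NS2B hydrophilic domain/NS3 protease domain noncovalent complex (25 nM final) in 10 mM Tris-HCl pH 8.0, 0.01% Tween 20, with AMC peptide substrate. Fluorescence (ex 340, em 450 nm) change over 15 min, room temperature; percent inhibition fitted to 4-parameter Hill equation.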

[2] = test system: Zika virus NS2B-NS3 protease (unlinked complex); experiment: Primary screen GU Rhodamine qHTS for Zika virus inhibitors: Unlinked NS2B-NS3 protease assay (AID 1347159); also: nearly all actives have a fitted effect of over 60% in size; also: potency is read from the fitted curve at half-maximal effect
Procedure, shortened: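 A qHTS format was used, with compound concentrations ranging up to 114 microM. Each compound was preincubated with 25 nM NS2B-NS3 protease, and the substrate was then added at 1.5 microM. Curves were fitted with a 4-parameter Hill model.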

SMILES | Potency [1] | Potency [2]
CCCn1c(=O)c2[nH]c(-c3cnn(Cc4cccc(C(F)(F)F)c4)c3)nc2n(CC)c1=O | inactive | inactive
CN(C)c1nc(Cc2ccc(NC(=O)c3ccc4ccccc4c3)cc2)nc(Cl)c1CC(=O)O | inactive | 28.2 µM (active)
CCCNC(=O)Nc1ccc(Oc2ncnc3cc(OC)c(OC)cc23)cc1Cl | inactive | inactive
CCCCCCCCCC(=O)N[C@@H](Cc1c[nH]c2ccccc12)C(=O)N[C@H](CC(N)=O)C(=O)N[C@@H](CC(=O)O)C(=O)N[C@@H]1C(=O)NCC(=O)N[C@@H](CCCN)C(=O)N[C@@H](CC(=O)O)C(=O)N[C@H](C)C(=O)N[C@@H](CC(=O)O)C(=O)NCC(=O)N[C@H](CO)C(=O)N[C@@H]([C@@H](C)CC(=O)O)C(=O)N[C@@H](CC(=O)c2ccccc2N)C(=O)O[C@@H]1C | inactive | inactive
